Experimental data from paper PMC4336329 (PLoS ONE, 2015).
The whole screen tested about 310,000 compounds, of which about 14,000 (4.5%) showed an effect of 50% or more. Effects have a minus sign here. This is one part of a sample in which strong results are shown more often than they occur.

Target: human ether-à-go-go-related gene (hERG) potassium channel (human, UniProt Q12809)
Experiment: primary screen, population patch clamp on CHO cells stably expressing hERG; higher = less effect of the substance
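Note: peak tail current of the secondary pulse compared with the same well before compound.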

human ether-à-go-go-related gene (hERG) potassium channel, sequence (Q12809 whole entry, looked up): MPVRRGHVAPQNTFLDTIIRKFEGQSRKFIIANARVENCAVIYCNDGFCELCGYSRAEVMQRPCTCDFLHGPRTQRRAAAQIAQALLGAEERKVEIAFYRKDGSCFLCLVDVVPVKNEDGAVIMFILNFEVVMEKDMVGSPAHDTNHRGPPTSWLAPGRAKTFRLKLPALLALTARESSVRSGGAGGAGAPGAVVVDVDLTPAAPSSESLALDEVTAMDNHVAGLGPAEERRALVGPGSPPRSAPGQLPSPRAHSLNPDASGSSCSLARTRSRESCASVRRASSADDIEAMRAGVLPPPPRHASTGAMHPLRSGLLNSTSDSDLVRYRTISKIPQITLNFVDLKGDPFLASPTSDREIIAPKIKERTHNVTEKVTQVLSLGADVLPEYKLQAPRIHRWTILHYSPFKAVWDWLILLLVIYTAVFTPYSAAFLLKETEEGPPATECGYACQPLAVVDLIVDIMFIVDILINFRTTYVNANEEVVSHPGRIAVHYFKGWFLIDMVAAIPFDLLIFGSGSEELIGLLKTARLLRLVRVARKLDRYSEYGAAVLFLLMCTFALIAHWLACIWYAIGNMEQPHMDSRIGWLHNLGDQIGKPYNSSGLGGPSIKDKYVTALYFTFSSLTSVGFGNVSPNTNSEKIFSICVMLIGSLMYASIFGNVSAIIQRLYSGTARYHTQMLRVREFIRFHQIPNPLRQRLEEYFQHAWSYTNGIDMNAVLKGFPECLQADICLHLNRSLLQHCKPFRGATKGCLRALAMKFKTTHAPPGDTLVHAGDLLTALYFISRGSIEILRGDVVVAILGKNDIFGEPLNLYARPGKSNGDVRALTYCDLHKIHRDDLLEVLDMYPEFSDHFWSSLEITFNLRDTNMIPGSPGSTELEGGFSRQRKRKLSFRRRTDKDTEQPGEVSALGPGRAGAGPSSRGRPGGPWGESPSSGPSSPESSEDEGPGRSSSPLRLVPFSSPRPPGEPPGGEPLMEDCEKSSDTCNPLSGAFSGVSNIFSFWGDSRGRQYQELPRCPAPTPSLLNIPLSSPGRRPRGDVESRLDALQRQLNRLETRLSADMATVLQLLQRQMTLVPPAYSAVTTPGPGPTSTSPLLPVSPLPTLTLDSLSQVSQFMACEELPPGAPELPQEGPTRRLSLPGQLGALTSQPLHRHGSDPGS

SMILES	hERG current change (%, negative = inhibition) at 10uM
COc1cccc(NC(C(=O)Nc2cccc(C(C)=O)c2)c2ccccc2)c1 (stereo not shown)	-7.56%
CN(Cc1ccccc1)C(=O)COC(=O)C1CCN(S(=O)(=O)c2cccs2)CC1	-53.4%
COc1ccc(-c2cc3c(=O)n(CC(=O)NCCCc4ccccc4)ncn3n2)cc1	7.35%
Cc1ccc(S(=O)(=O)NC(CC(C)C)C(=O)N2CCN(C/C=C/c3ccccc3)CC2)cc1 (stereo not shown)	-21.3%
CCn1cnc2cc(NCc3cccc(OC)c3O)ccc21	-5.91%
O=C1c2ccccc2C(=O)N1c1ncn[nH]1	11.3%
COc1ccc(NC(=O)CCN2CCN(C/C=C/c3ccccc3)CC2)cc1	-77.3%
O=C(CN1CCCCCCC1)N/N=C/c1ccc(F)c(F)c1	-33.7%
CCC12CN(C(=O)c3ccc(OC)cc3)CC(CC)(CN(C(=O)c3ccc(OC)cc3)C1)C2=O	3.45%
C=CCN1C(=O)NC(=O)/C(=C/c2cc3c4c(c2)CCCN4CCC3)C1=O	-10.2%
Cc1ccc(SCc2nc(N)nc(Nc3ccccc3C)n2)cc1C	1.31%
CC(C)CN(CC(C)C)C(=O)c1cc2c(=O)n3ccccc3nc2s1	7.12%
Cc1cccc(N2CCN(C(=O)c3ccc(Cl)c(S(=O)(=O)NCc4ccco4)c3)CC2)c1C	4.75%
Oc1ccccc1C1NN=C(c2ccccc2)S1 (stereo not shown)	-15%
O=C(NCc1ccccc1Cl)C1CCCN(c2ncnc3c2nc2n3CCCCC2)C1 (stereo not shown)	-60.8%
COc1cccc(-c2cc(C(=O)NCCc3ccccc3)no2)c1	11.9%
Cc1ccc(C(C)(C)C)c(OCCCCN2CCCC2)c1	-19.9%
CCCN1CCc2c(sc(NC(=O)C3CCN(S(=O)(=O)c4cccs4)CC3)c2C(N)=O)C1.Cl	-61.3%
CN(C)CCNC(=O)CCn1nc(-c2ccc(Cl)cc2)ccc1=O	-15.4%
COCCNC(=S)NN(c1ccccc1)c1ccccc1	-1.18%
O=C(Nc1ccc(Cl)cc1)C(c1ccccc1)N1CCOCC1 (stereo not shown)	-27.6%
Cc1cc(Br)ccc1NC(=O)C(C)c1ccc([N+](=O)[O-])cc1 (stereo not shown)	-70.7%

SMILES	hERG current change (%, negative = inhibition) at 10uM
CSc1ncccc1C(=O)OCC(=O)c1ccc(S(=O)(=O)N2CCCCC2)cc1	23.5%
COc1ccccc1NC(=O)N1CCN(c2ccc3nncn3n2)CC1	-23.1%
O=C(NCCCn1ccnc1)c1nn2c(C(F)(F)F)cc(-c3ccc(Br)cc3)nc2c1Cl	-65.7%
CCS(=O)(=O)NCC(c1cccnc1)N1CCN(c2ccc(OC)cc2)CC1 (stereo not shown)	-11.3%
CC1(C)Cc2cccc(OCC(=O)N3CCN(c4ccc([N+](=O)[O-])cc4)CC3)c2O1	-70.3%
CCOC(=O)c1cnc2ccc(OCC)cc2c1N1CCN(c2ccccc2)CC1	13.9%
Cc1ccc(-n2c(O)c(C=NC3CCS(=O)(=O)C3)c3ccccc3c2=O)cc1 (stereo not shown)	-3.54%
CN(C)S(=O)(=O)c1ccc(Cl)c(NC(=O)CN2CCc3ccccc3C2)c1	-12.7%
Br.CC1(C)OC(c2ccccc2)=C/C(=C/C=Nc2ccccc2)O1	-12.9%
COc1ccccc1N(CC(=O)NC1CCCCC1)C(=O)CCC(=O)Nc1nccs1	-2.17%
C=CCN(c1ccccc1)S(=O)(=O)c1cccc(C(=O)NC2CCN(Cc3ccccc3)CC2)c1	-65.3%
COc1ccc(CN(CCC(c2ccco2)C(C)C)C(C)=O)cc1OC (stereo not shown)	0.825%
Cc1nn(C)cc1C(C)NC(=O)c1cc(COc2cccc3cnccc23)on1 (stereo not shown)	13.9%
CCN(CC)CCOC(=O)CCc1cccc2ccccc12.O=C(O)C(=O)O	-42.6%
CCCn1c(=O)c2c(nc3n2CCCN3CCc2ccc(OC)c(OC)c2)n(C)c1=O	-23.7%
COc1ccc(-c2csc(NC(=O)CSCC(=O)Nc3cc(C)on3)n2)cc1OC	1.07%
O=C1CC2(CCN(C(=O)c3ccc([N+](=O)[O-])cc3)CC2)Oc2ccccc21	-87.9%
Oc1c(C(c2ccco2)N2CCC3(CC2)OCCO3)sc2ncnn12 (stereo not shown)	1.38%
COC(=O)c1cc(S(=O)(=O)NCC2CCN(Cc3ccc(Cl)cc3)CC2)c[nH]1	-71.2%
Cn1c(C(=O)O)ccc1S(=O)(=O)N(Cc1ccccc1)Cc1ccccc1	16.5%
CN(CC(=O)Nc1ccc(Cl)c(Cl)c1)C(=O)/C=C/c1ccc(F)cc1	1.66%
Cc1ccccc1-c1nc(CN2CCC(C(=O)N3CCN(c4ccccn4)CC3)CC2)c(C)o1	-62%

SMILES	hERG current change (%, negative = inhibition) at 10uM
Cc1cccc(NC(=O)c2ccc(NCCc3ccccc3)c([N+](=O)[O-])c2)c1	6.78%
COC(=O)CP(=O)(c1ccccc1)c1ccccc1	15.2%
CC(C)(C)c1ccc(NC(=S)NCc2cccs2)cc1	4.35%
N#Cc1cc(F)c(N2CCNCC2)cc1Cl	3.42%
Cc1cc(C(=O)CSc2nnc(NCc3ccccc3)s2)c(C)n1C	-9.15%
Clc1ncc(CSc2ccccc2)s1	3.25%
O=[N+]([O-])c1ccc2c(c1)nc1n2CCSC1	-19.2%
Cc1cccc(NC(=S)NC2CC3CCCC(C2)N3Cc2ccco2)c1 (stereo not shown)	-21.7%
CCOC(=O)c1c(-c2ccc(C)cc2)csc1NC1=NS(=O)(=O)c2ccccc21	-1.41%
COc1ccc(N2CCN(CCC(O)c3ccc4ccccc4c3)CC2)cc1 (stereo not shown)	-68.3%
CCOc1cccc(OCCOCCN2CCCC2)c1	-10.1%
O=C1NC(=O)/C(=C\c2ccc(Sc3ccc(Cl)cc3)o2)N1	2.37%
NS(=O)(=O)c1ccc(CNC(=O)CCC2CCCCC2)cc1	-2.5%
O=C(Nc1ccccc1)C1=C[C@@H](c2ccccc2)C[C@@H](OCc2ccc(CO)cc2)O1	2.2%
O=C(CNC(=O)c1ccccc1)OCC(=O)N1N=C(c2ccc(Cl)cc2)CC1c1ccco1 (stereo not shown)	-72.5%
O=C(NCc1ccc(F)cc1)c1cccc(S(=O)(=O)N2CCOCC2)c1	-25.4%
COC(=O)c1ccc(C23CC4(C2)[C@H](CN(Cc2cccnc2)[C@@H]4c2ccccc2)C3c2ccccc2)cc1 (stereo partly shown)	12.8%
CCC(=O)c1ccc(N2CCN(C(=O)c3ccccc3Br)CC2)c(F)c1	-26.8%
CCOc1ccc(N(CC(=O)Nc2ccc(OC)cc2)S(=O)(=O)c2c(C)[nH]c(=O)[nH]c2=O)cc1	1.99%
CN1CCN(C2Cc3cc(F)ccc3Sc3ccc(Cl)cc32)CC1.O=C(O)/C=C\C(=O)O (stereo not shown)	-44.8%
O=C(CCC(=O)OCc1ccc(Br)cc1)Nc1ccccc1	8.45%
Cc1ccc(NS(=O)(=O)c2ccc(NC(=O)[C@@H]3CCCC[C@@H]3C(=O)O)cc2)c(C)c1	18%

SMILES	hERG current change (%, negative = inhibition) at 10uM
Cc1cc(Cl)ccc1OCC(=O)N1CCN(C)CC1	-12.5%
CCc1cc2cc3c(cc2nc1SCC(=O)N1CCN(C(=O)c2ccco2)CC1)OCO3	-28.7%
Cc1cc(CN2CCCC(CO)(Cc3cccc(Cl)c3)C2)n[nH]1 (stereo not shown)	-43.2%
Cc1cc(OCC(=O)NCC(O)c2ccccc2)c2c3c(c(=O)oc2c1)CCC3 (stereo not shown)	16.1%
CN(CC(=O)Nc1ccc(Cl)c(Cl)c1)Cc1nnc(-c2ccc(F)cc2)o1	-63.3%
Cc1cccc2sc(N(CCCN3CCOCC3)C(=O)CS(=O)(=O)c3ccc(F)cc3)nc12.Cl	-16.9%
CCN(CC)CCCNC(=O)c1oc2ccc3c(c2c1C)C(O)CC(C)(C)O3 (stereo not shown)	-4.08%
COc1ccc(C(=O)NCC(=O)N/N=C/C=C/c2ccccc2)cc1OC	-93.6%
CCCNC(=O)c1ccc2c(c1)ncn2-c1ccccc1OC	-60.3%
O=C1CCCS(=O)(=O)c2ccccc21	23.8%
O=C(Nc1ccc(N2CCN(C(=O)c3ccco3)CC2)c(Cl)c1)c1c(F)c(F)c(F)c(F)c1F	-32.1%
Cn1c(SCC(=O)NCCN2C(=O)CSC2=O)nc2ccccc2c1=O	-2.05%
CN(C(=O)c1cc([N+](=O)[O-])ccc1N1CCCC1)C1CCCCC1	1.07%
CC1C2CC(C(CN(C)C)/C2=N/O)C1(C)C (stereo not shown)	-9.04%
c1ccc(NC2=Nc3cccc4cccc2c34)cc1	1.71%
CC(C)Cn1cnc2c(c1=N)C(c1ccccc1)C1=C(CC(C)(C)CC1=O)O2 (stereo not shown)	-38.8%
Cc1cccn2c(=O)c3cc(C#N)c(=N)n(CCCN4CCOCC4)c3nc12	-80%
COc1cc(-c2nn3c(-c4cccc(C)c4)nnc3s2)cc(OC)c1OC	13.1%
Cc1nn(C)c(C(=O)N/N=C/c2ccncc2)c1Cl	7.35%
CCOC(=O)C1CCCN(CC(=O)Nc2c(C(=O)OC)[nH]c3ccccc23)C1 (stereo not shown)	-25.2%
Cc1ccc(C)c(-c2ccc(=O)n(Cc3cccc(Br)c3)n2)c1	10.7%
CC(CC(=O)N(C)c1c(N)n(Cc2ccccc2)c(=O)[nH]c1=O)c1ccccc1 (stereo not shown)	-23.3%
